BLM inh: Bloom syndrome helicase (human) inhibition; recombinant BLM DNA unwinding, fluorescence dequenching; 350,000 tested, 0.2% active; AID 2528; P54132; Potency, µM (top dose mostly 56.1 µM), inactives show at the highest dose activity change, negative = inhibition, hits mostly inhibitors;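 also: plate controls were vehicle for no effect and no enzyme for full effect; nearly all actives have a fitted effect of over 35% in size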
APE1 inh: blocks human APE1 abasic DNA cleavage. Potency, µM (series often up to 65.8 µM), for inactives: at the top dose activity change, negative = inhibition, usual class: inhibitors. P27695. 350,000 tested, 0.35% active. recombinant APE1, TAMRA/BHQ-2 abasic DNA cleavage fluorescence;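 also: plate controls were vehicle for no effect and reference inhibitor for full effect; nearly all actives have a fitted effect of over 55% in size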
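Enzyme (0.75 nM final) and test compound are incubated 15 min at room temperature before adding 50 nM quenched THF abasic-site duplex. Cleavage dequenches TAMRA, followed at 525/598 nm over three reads one minute apart.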
JMJD2E inh: JMJD2E (human) inhibition | JMJD2E catalytic domain, FDH-coupled NADH fluorescence (FDH is formaldehyde dehydrogenase) | Potency, µM (series often up to 57.1 µM), for the others: at the highest dose activity change, negative = inhibition, hits mostly inhibitors | B2RXH2 | 230,000 tested, 1.6% active; active = well fitted inhibition curve with a large enough effect, not every such curve was filed as active; inconclusive = small, poorly fitted or top-dose-only effect, or another doubt; inactive = no such curve, though single readings can be large or run the other way;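 also: 0% = wells with enzyme and -100% = buffer wells without enzyme; nearly all actives have a fitted effect of over 50% in size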
L3MBTL1 inh-1: inhibitors of human L3MBTL1; AlphaScreen L3MBTL1–H3K9me1 peptide binding; Potency, µM (titrated, usually from 57.1 µM), inactives show top-dose activity, negative = inhibition, hits mostly inhibitors; 230,000 tested, 0.66% active; AID 485360; also: % is scaled to controls: 0 for no effect and ±100 for the full control effect; nearly all actives have a fitted effect of over 60% in size
Target sequence (Q9Y468 whole entry, looked up): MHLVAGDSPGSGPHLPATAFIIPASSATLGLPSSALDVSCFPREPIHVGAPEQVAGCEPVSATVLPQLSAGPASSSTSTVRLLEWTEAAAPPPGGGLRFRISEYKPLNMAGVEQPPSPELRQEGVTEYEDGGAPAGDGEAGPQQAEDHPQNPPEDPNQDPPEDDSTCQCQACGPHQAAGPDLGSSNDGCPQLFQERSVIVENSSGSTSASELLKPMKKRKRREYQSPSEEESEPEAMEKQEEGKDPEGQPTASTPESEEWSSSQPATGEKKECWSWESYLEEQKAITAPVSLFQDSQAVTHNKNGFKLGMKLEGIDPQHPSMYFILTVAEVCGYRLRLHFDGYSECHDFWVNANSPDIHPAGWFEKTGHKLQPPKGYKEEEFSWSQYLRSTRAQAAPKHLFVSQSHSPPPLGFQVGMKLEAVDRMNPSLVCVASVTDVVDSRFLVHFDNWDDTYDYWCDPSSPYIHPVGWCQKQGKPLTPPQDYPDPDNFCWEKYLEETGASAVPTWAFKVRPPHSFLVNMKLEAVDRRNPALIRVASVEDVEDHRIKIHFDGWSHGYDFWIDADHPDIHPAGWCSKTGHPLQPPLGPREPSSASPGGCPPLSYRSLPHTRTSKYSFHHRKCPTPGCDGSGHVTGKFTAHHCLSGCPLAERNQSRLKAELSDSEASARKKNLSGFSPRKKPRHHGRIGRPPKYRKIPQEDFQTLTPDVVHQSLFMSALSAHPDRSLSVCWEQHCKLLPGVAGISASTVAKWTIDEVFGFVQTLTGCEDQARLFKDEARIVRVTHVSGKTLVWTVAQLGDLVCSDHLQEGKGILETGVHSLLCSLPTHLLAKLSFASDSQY
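AlphaScreen proximity signal between nickel-chelate acceptor and streptavidin donor beads (final 10 ug/mL) reports binding of 50 nM L3MBTL1 to 75 nM biotin-H3 K9me1 peptide; complex incubated with compounds 30 min at room temperature; cefsulodin titration as control.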
RECQ1 inh-1: inhibitors of human RECQ1 DNA helicase; P46063; RECQ1 DNA unwinding, red fluorescence kinetic read; Potency, µM (doses to about 57.3 µM), without a hit: at the top dose activity, negative = inhibition, usual class: inhibitors; 240,000 tested, 0.54% active;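 also: plate controls were vehicle for no effect and no enzyme for full effect; nearly all actives have a fitted effect of over 30% in size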
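RECQ1T1 50 nM; forked duplex (20 bp + 30-nt ss tails) 200 nM, ATP 2 mM final; pH 8.0, 2 mM MgCl2, 2.5 ug/ml poly(dI-dC); 15 min compound preincubation; discontinuous kinetic read over 2 h at RT.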
GoLoco inh red: inhibitors of human Gai1-RGS12 GoLoco interaction (red fluorophore); P63096; Gai1:RGS12 GoLoco peptide FP, rhodamine, 10 min; Potency, µM (doses to about 61.6 µM), without a hit: at the top dose activity, negative = inhibition, hits mostly inhibitors; 230,000 tested, 0.44% active; active = well fitted inhibition curve with a large enough effect, not every such curve was filed as active; inactive = no such curve, though single readings can be large or run the other way; also: % is scaled to controls: 0 for no effect and ±100 for the full control effect; nearly all actives have a fitted effect of over 30% in size
RECQ1 inh conf: confirmation of human RECQ1 helicase inhibitors; RECQ1 helicase DNA unwinding, fluorescence; 610 tested, 28% active; Potency, µM (series often up to 229 µM), without a hit: at the top dose activity change, negative = inhibition, hits mostly inhibitors; shares compounds with RECQ1 inh-1; AID 2708; also: % is scaled to controls: 0 for no effect and ±100 for the full control effect; nearly all actives have a fitted effect of over 45% in size
ADP FP counter: counter-screen for RECQ1 inhibitors: ADP displacement | shares compounds with RECQ1 inh-1 | ADP fluorescence polarization displacement counterscreen | Potency, µM (titrated, usually from 228 µM), for the others: top-dose activity change, negative = inhibition, hits mostly inhibitors | 530 tested, 27% active; also: % is scaled to controls: 0 for no effect and ±100 for the full control effect; nearly all actives have a fitted effect of over 45% in size
RECQ1 inh-2: confirmation of human RECQ1 helicase inhibitors; 1,100 tested, 15% active; AID 504841; recombinant RECQ1 DNA unwinding, red fluorescence; shares compounds with RECQ1 inh-1; Potency, µM (top dose mostly 119 µM), inactives show at the highest dose activity, negative = inhibition, usual class: inhibitors; also: % is scaled to controls: 0 for no effect and ±100 for the full control effect; nearly all actives have a fitted effect of over 50% in size
L3MBTL1 inh-2: L3MBTL1 binding inhibition validated; shares compounds with L3MBTL1 inh-1; L3MBTL1 methyl-lysine binding inhibition, biochemical qHTS; Potency, µM, hits mostly inhibitors; 500 tested, 91% active; also: nearly all actives have a fitted effect of over 70% in size
L3MBTL1 ctr: AlphaScreen signal inhibition, L3MBTL1 hit counter-screen; shares compounds with L3MBTL1 inh-1; AlphaScreen counterscreen, signal inhibition; Potency, µM (top dose mostly 57.1 µM), for inactives: top-dose activity change, negative = inhibition, actives largely listed as inhibitors; 500 tested, under 10 active; also: 0% is about no effect
* hit, by the source's call; i = inactive; ? = inconclusive; . = not tested or not shown; [ ] = dose if it differs, or a comment. Shown is part of a subset that was picked to be rich in hits. Unless noted, calls follow the shape of the dose curve; as a rule, active = well fitted curve in the direction sought with a large enough effect; inconclusive = small, poorly fitted or top-dose-only effect, or another doubt; inactive = no such curve, though single readings can be large; an effect the other way counts as inactive or inconclusive. Potency is read from the fitted curve at half-maximal effect.

SMILES | BLM inh | APE1 inh | JMJD2E inh | L3MBTL1 inh-1 | RECQ1 inh-1 | GoLoco inh red | L3MBTL1 inh-2 | L3MBTL1 ctr | others
NC(=O)C1CCN(c2nc(-c3ccc4c(c3)OCO4)cs2)CC1 | . | -15% | . | . | . | . | . | .
O=c1c2c3c(sc2[nH]c(=S)n1Cc1ccco1)CCC3 | -30% | ? | 0% | 25µM* | 13µM* | -1% | 11* | 28% | RECQ1 inh conf=45µM*;ADP FP counter=?
O=C(Oc1c(CN2CCOCC2)cc(Cl)c2cccnc12)c1ccccc1Br | -5% | -4% | ? | 32µM* | -4% | 1% | 24* | 2%
CCCc1nc2sc3c(SCC(=O)NCc4ccco4)ncnc3c2c2c1CCC2 | ? | ? | ? | 14µM* | ? | -3% | 19* | 3%
C[n+]1cccc2c(Br)ccc([O-])c21 | 20µM* | -11% | ? | ? | 32µM* | -25% | . | . | RECQ1 inh-2=-12%
CC(C)Nc1ccc(Nc2ccnc3cc4ccccc4cc23)cc1 | ? | ? | -3% | 14µM* | 22µM* | 9% | 21* | 1% | RECQ1 inh conf=22µM*;ADP FP counter=37%[91.9 µM]
Cc1ccc(NC(=O)N/C=C/c2ccco2)cc1 | 0% | ? | ? | ? | ? | 211% | . | . | RECQ1 inh-2=?
CC(C)(C)C1CCc2onc(C(=O)Nc3sc4c(c3C(N)=O)CCCC4)c2C1 (stereo not drawn) | -7% | . | . | . | . | . | . | .
CCOc1ccc(OCc2ccc(C(=O)O)o2)cc1 | 3% | ? | -10% | 32µM* | -6% | 1% | 11* | 1%
Cc1cc(=O)oc2c(CN3CCC(C)CC3)c(O)c(Cl)cc12 | -17% | ? | ? | 32µM* | 28µM* | 22µM* | 11* | 15% | RECQ1 inh-2=?
COC(=O)C1=C(C)N(c2cccc3ccccc23)C(=O)C1 | 0% | -1% | ? | -7% | ? | 9% | . | . | RECQ1 inh-2=-20%
Cc1cc(C)n2c(SC/C(O)=C(\C#N)c3nc4ccccc4[nH]3)nnc2n1 | -27% | ? | ? | 16µM* | ? | 134% | 6* | -20% | RECQ1 inh-2=?
C=CCn1c(=O)c(C#N)cc2c(=O)n3ccccc3nc21 | -9% | 10% | ? | -7% | ? | 38% | . | . | RECQ1 inh-2=-16%
CC(=O)c1ccccc1NS(=O)(=O)c1cccc2nsnc12 | -14% | 5.3µM* | . | 32µM* | . | . | 27* | 7%
Cc1nc2ccc(NC(=S)N3CCCC3)cc2nc1C | -10% | -9% | ? | 7% | 19% | 8% | . | .
O=C1OC(c2cccs2)=N/C1=C/c1ccc(-c2cccc(C(=O)O)c2)o1 | 110% | 18µM* | ? | 0.56µM* | ? | 23% | 3.4* | -6%
O=C(Cn1nnc(-c2ccc(S(=O)(=O)N3CCCC3)cc2)n1)Nc1ccccc1-n1cccc1 | -6% | -7% | -5% | -9% | i | 5% | . | . | RECQ1 inh conf=4%;ADP FP counter=0%
CCOc1ccc(CCNC(=O)c2cc3n(n2)CCCN(Cc2ccc(C)cc2)C3=O)cc1OCC | 4% | . | . | . | . | . | . | .
COc1cccc(CN2c3ccccc3-c3nc(SCC(=O)Nc4ccccc4Cl)ncc3S2(=O)=O)c1 | -8% | . | . | . | . | . | . | .
COC(=O)Cn1c(=NC(=O)c2ccc(S(=O)(=O)N3CCc4ccccc4C3)cc2)sc2cc(OC)ccc21 | -3% | 12% | ? | 15% | i | 7% | . | . | RECQ1 inh conf=0%;ADP FP counter=10%
O=C(Nc1nc(-c2ccco2)c(-c2ccco2)s1)c1cnccn1 | . | -28% | . | 3.5µM* | . | . | 2.7* | 79%
O=C1NC(=Nc2ccc(O)cc2)S/C1=C\C=C\c1ccco1 | -24% | ? | -10% | 16µM* | ? | -83% | 13* | 2% | RECQ1 inh-2=?
Cc1nc(C)c(C(=O)Nc2ncc([N+](=O)[O-])s2)o1 | -19% | ? | -3% | 40µM* | ? | 15% | 5.3* | 6% | RECQ1 inh-2=?
Cc1ccnc(NS(=O)(=O)c2ccc(NC(=O)Cc3cccs3)cc2)n1 | -13% | ? | 1% | 32µM* | 25µM* | 38% | 2.7* | -1% | RECQ1 inh-2=?
O=C(Nn1cc(C(=O)Nc2ccccc2F)c2ccccc2c1=O)c1cnccn1 | 0% | 9% | -3% | 40µM* | -12% | -28% | ? | 36%
SMILES | BLM inh | APE1 inh | JMJD2E inh | L3MBTL1 inh-1 | RECQ1 inh-1 | GoLoco inh red | L3MBTL1 inh-2 | L3MBTL1 ctr | others
Cc1cc(N/N=C(/CCC(=O)O)C(=O)O)nc2ccccc12 | 2% | ? | ? | 9% | -4% | 8% | . | . | RECQ1 inh conf=9%;ADP FP counter=-13%
Cc1nn(CCc2nc(-c3ccco3)cs2)c2[nH]c(=O)cc(C(F)(F)F)c12 | ? | ? | ? | 35µM* | 14µM* | 4% | 21* | 3% | RECQ1 inh conf=?;ADP FP counter=?;RECQ1 inh-2=?
CC(C)Cc1nnc(NC(=O)Cc2cccs2)s1 | -26% | ? | -6% | ? | ? | 157% | . | . | RECQ1 inh-2=56µM*
Clc1ccccc1-c1ccc2ncnc(NCc3cccs3)c2c1 | . | -6% | . | 6% | . | . | . | .
CC1=CN2C(=N)/C(=C/c3ccc([N+](=O)[O-])o3)C(=O)N=C2S1 | -18% | ? | 28µM* | 35µM* | 28µM* | 94% | 13* | -9% | RECQ1 inh-2=?
COc1ccccc1NC(=S)NNC(=O)c1cc(C)nn1C | -2% | -2% | -3% | . | 6% | 7% | . | .
Cc1cccc(C)c1NC(=S)NCCc1ccc(O)c(O)c1 | -5% | 2% | 1% | -9% | -16% | -5% | . | .
CCOC(=O)c1sc2ncnc(NCc3ccco3)c2c1C | -9% | ? | ? | . | ? | 90% | . | . | RECQ1 inh-2=-9%

Screening results from PubChem.
